NIH3T3 tox – kills NIH 3T3 cells; 4.3% of 94,000 active; Potency, µM (titrated, usually from 96.7 µM), for the others: at the top dose activity change, negative = cytotoxicity, actives largely listed as inhibitors; NIH 3T3 viability, CellTiter-Glo ATP luminescence, 48-72 h; also: nearly all actives have a fitted effect of over 55% in size
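ATP-dependent luminescence (CellTiter-Glo) served as the viability signal for NIH 3T3 cells treated with compound for 48 or 72 hr at 37 °C.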
Luciferase inh – inhibitors of firefly (Photinus pyralis) luciferase | P08659 | purified P. pyralis luciferase, luminescence, biochemical | Potency, µM (doses to about 115 µM), usual class: inhibitors | 2.5% of 76,000 active; also: nearly all actives have a fitted effect of over 65% in size
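Luminescence read by CCD imaging after purified firefly luciferase (10nM final) was added to substrate buffer holding 10uM D-luciferin and 10uM ATP, pH 7.5, pre-dosed with compound.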
NPR1 antag – human Npr1 receptor antagonism; P16066; Potency, µM (top dose mostly 46.3 µM), without a hit: at the top dose activity change, negative = inhibition, hits mostly inhibitors; 1.6% of 76,000 active; HEK293 hNpr1 GloSensor cGMP, ANP-stimulated luminescence; calls by dose curve; also: nearly all actives have a fitted effect of over 60% in size
Target sequence (P16066 whole entry, looked up): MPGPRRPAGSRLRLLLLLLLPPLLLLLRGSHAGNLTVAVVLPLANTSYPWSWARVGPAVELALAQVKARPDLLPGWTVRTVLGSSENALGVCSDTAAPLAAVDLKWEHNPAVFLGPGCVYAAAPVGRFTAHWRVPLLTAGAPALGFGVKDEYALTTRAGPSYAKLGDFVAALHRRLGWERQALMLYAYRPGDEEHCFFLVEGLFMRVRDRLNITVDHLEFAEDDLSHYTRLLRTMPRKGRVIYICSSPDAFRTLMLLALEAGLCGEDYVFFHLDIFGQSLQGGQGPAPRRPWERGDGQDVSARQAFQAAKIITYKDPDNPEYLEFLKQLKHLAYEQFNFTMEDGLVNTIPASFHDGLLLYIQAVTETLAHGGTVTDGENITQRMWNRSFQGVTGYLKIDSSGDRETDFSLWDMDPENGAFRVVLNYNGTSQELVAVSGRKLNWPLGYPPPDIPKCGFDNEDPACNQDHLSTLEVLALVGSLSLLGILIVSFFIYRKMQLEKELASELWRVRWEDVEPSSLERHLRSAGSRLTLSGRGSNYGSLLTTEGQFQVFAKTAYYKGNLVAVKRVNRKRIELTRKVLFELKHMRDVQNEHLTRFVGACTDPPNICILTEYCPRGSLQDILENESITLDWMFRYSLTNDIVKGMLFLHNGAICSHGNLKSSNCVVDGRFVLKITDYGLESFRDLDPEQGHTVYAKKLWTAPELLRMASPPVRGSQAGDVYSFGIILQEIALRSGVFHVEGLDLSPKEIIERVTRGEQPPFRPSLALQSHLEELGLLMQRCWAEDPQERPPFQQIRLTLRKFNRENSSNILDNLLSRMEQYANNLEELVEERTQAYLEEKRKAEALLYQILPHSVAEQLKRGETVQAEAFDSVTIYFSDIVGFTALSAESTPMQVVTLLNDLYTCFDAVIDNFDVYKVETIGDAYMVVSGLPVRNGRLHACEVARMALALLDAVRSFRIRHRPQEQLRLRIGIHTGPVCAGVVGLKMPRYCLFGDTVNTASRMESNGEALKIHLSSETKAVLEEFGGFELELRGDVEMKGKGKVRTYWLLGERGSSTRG
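Compound pre-incubated 30 min at room temperature on GloSensor-loaded HEK293 cells stably carrying hNpr1 and the pGS-40F cGMP biosensor. Stimulation uses hNppA at 0.1 nM final; luminescence is taken at baseline and 20 min post-agonist.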
HEK293 tox – cytotoxic compounds in HEK 293 cells | Potency, µM (series often up to 115 µM), for inactives: at the top dose activity change, negative = cytotoxicity, actives largely listed as inhibitors | 6.6% of 94,000 active | HEK 293 viability, ATP luminescence (CellTiter-Glo), 48-72 h | AID 1345083; also: nearly all actives have a fitted effect of over 60% in size
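HEK 293 cells seeded at 250 cells/well were exposed to compound for 48 or 72 hr at 37 degree Celsius. Viability taken as ATP content by CellTiter-Glo luminescence.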
* = called active by the depositor; i = inactive; ? = inconclusive; . = no result shown; [ ] = dose if it differs, or a comment. This is a sample that favours compounds with a hit; in the whole collection about 11% have one here. Unless noted, calls follow the shape of the dose curve; as a rule, active = well fitted curve in the direction sought with a large enough effect; inconclusive = small, poorly fitted or top-dose-only effect, or another doubt; inactive = no such curve, though single readings can be large; an effect the other way counts as inactive or inconclusive. % is scaled to controls: 0 for no effect and ±100 for the full control effect; potency is read from the fitted curve at half-maximal effect.

SMILES	NIH3T3 tox	Luciferase inh	NPR1 antag	HEK293 tox
Cc1ccsc1C(=O)N1CCC(c2n[nH]c(=O)n2Cc2ccc(F)cc2)CC1	?	i	3%	-8%
COc1ccc(-c2nc(C(C)C)nc3c2CCN(C(=O)c2ccc(C)cc2)CC3)cc1	?	i	5%	?
O=C(NC1CCCc2c1cnn2-c1ccccn1)c1cn[nH]c1-n1cnnn1 (centres undefined)	-2%	i	-1%	i
COC(=O)NC1CCN(c2nccc(Nc3ccccc3OC)n2)CC1	?	.	.	50µM*
COc1ccc(-n2c(=O)c3c(n2Cc2ccccc2)CN(C(=O)c2ccnn2C)CC3)cc1	35µM*	i	-2%	-5%
COc1ccc(-c2cc(CC3(NCc4ccccc4O)COC3)no2)cc1	?	i	-18%[70.6 µM]	100µM*
Cc1ccc(C(=O)NCc2ccnc3[nH]ccc23)cc1	-2%[138 µM]	?	1%[70.6 µM]	3%[172 µM]
O=C(NCc1ccccc1)c1ccccc1OC1CN(Cc2cccc(F)c2F)C1	20µM*	.	.	?
CC(C)C(=O)N1CCC(CCOc2ccc(F)cc2)C1 (centres undefined)	?	i	3%	?
COc1ccc(C(=O)N[C@@H]2C=C[C@@H](c3c(C)nn(-c4ccccc4)c3C)C2)cc1	?	i	-8%[70.6 µM]	?
CN(C)C(=O)C1CCN(Cc2ccccc2-c2cccnc2)CC1	-5%[138 µM]	.	.	-7%[172 µM]
CC(=O)N1CCC(C2CCN(Cc3cccc(C)c3)C2)CC1 (centres undefined)	-7%	i	-6%	-24%
CCN1c2cc(C(=O)Nc3ccc(F)c(F)c3)ccc2C(=O)N2CCCCC21 (centres undefined)	?	i	0%	40µM*
COc1cccc(-c2cn3cc(C(=O)NCc4cccnc4)nc3s2)c1	?	.	.	32µM*
CCCC1=Nc2cc(C(=O)NCCCN3CCCCC3CC)ccc2Sc2ccc(C)cc21 (centres undefined)	7.1µM*	i	-18%	?
O=C(Cc1ccccc1)N1CCC(N2CC(OCC3CC3)C23CCOCC3)CC1 (centres undefined)	-11%	i	5%	-5%
COc1cccc(NC(=O)c2ccc3c(c2)N(C)C2CCCN2C3=O)c1 (centres undefined)	-3%	?	-10%	-15%
CCN1c2cc(C(=O)Nc3ccc(Br)cc3)ccc2C(=O)N2CCCCCC21 (centres undefined)	40µM*	i	-12%	?
O=C(c1cccc2[nH]ccc12)N1CCC(n2cc(-c3nc(-c4ccccc4)no3)nn2)CC1	?	i	?	28µM*
O=C(Nc1cccc(F)c1)N1CCc2c(c3ccccc3n2CC2CC2)C1	25µM*	i	-16%	45µM*
CC(C)NC(=O)C(NC(=O)c1ccc2c(c1)OCO2)C1CCN(C(=O)c2ccc(F)cc2)CC1 (centres undefined)	-13%	i	-1%	-23%
CC1(c2ccccc2)N(Cc2ccccc2)C(=O)OC12CCN(C(=O)CN1CCOCC1)CC2 (centres undefined)	14µM*	i	-5%	4%
CC(O)CN1CCC(=O)N(CC(C)(C)C)Cc2cc3c(cc21)OCO3 (centres undefined)	?	.	.	-20%
COC(=O)C1=C(C)NC(=O)NC1c1ccc(N(C)C)cc1 (centres undefined)	?	i	-12%	2%
COc1ccc(Cl)cc1C(=O)N1CCC(Cc2nc(-c3cnccn3)no2)CC1	?	i	-2%	-14%
SMILES	NIH3T3 tox	Luciferase inh	NPR1 antag	HEK293 tox
CC(C)(C)c1ccc(-n2ncc3c2CCCC3NC(=O)c2c[nH]c(=O)[nH]c2=O)cc1 (centres undefined)	?	?	8.9µM*	32µM*
CC(C)c1noc(-c2cn(C3CCN(C(=O)c4cccc5[nH]ccc45)CC3)nn2)n1	-23%	i	0%	45µM*
COc1ccccc1-c1cn2c(n1)CO[C@@H](CNCc1ccc(F)cc1)C2	?	i	9%[70.6 µM]	71µM*
CCn1cc(-c2cc3c(cn2)CN(CCc2ccccc2)CCN3)cn1	?	i	-2%[70.6 µM]	?
C[S+](=O)([O-])c1ccc(-c2nccc3c(=O)cc(-c4ccncc4)oc23)cc1	32µM*	i	-6%[70.6 µM]	?
CN1CCC(Cc2ccc(C(=O)NCC3CCCCC3)cc2)CC1	40µM*	?	-7%	?
Cn1ccc2c(C(=O)NCCc3cnc[nH]3)nc(-c3cccnc3)cc21	45µM*	i	0%[70.6 µM]	-24%[172 µM]
CN(C)C(=O)NCCNC(=O)c1cccc(-c2ncccc2C#N)c1	-12%	.	.	i
O=C(CCCc1ccccc1)N1CCC2(CC1)CC(CO)N(C(=O)c1ccccc1)C2 (centres undefined)	-30%	.	.	?
COc1ccc([C@H]2C[C@@H](O)[C@@H](O)[C@@H]2NCc2ccccc2)cc1	1%[174 µM]	i	?	-23%[172 µM]
Cc1cc(=O)n(CC(=O)Nc2ccc(Br)cc2F)c(N2CCC(C)CC2)n1	16µM*	i	-9%	?
O=C(c1cccnc1)N1CC(Oc2ccccc2-c2nc(-c3cnccn3)no2)C1	-13%	.	.	?
COc1cccc(-c2cc(C3CCN(S(=O)(=O)c4ccc(C#N)cc4)CC3)[nH]n2)c1	28µM*	i	?	28µM*
CC1(c2ccccc2)N(Cc2ncccn2)C(=O)OC12CCN(C(=O)c1ccc(Oc3ccccc3)cc1)CC2 (centres undefined)	40µM*	i	-5%	40µM*
COc1ccc(C(=O)NC2CCCN(c3cc(-c4ccccc4)[nH]n3)C2)cc1F (centres undefined)	16µM*	?	-26%	?
O[C@@H]1C[C@@H](c2nc(-c3ccccc3)no2)N(Cc2cc3ccccc3o2)C1	?	40µM*	2%[70.6 µM]	?
c1ccc(Nc2cc3c(cn2)CN(Cc2cccs2)CCN3)cc1	50µM*	?	-19%[70.6 µM]	50µM*
CCC1Oc2ccc(NS(=O)(=O)c3ccc(Cl)cc3)cc2CN(Cc2ccc(F)cc2)C1=O (centres undefined)	14µM*	i	-24%	?
COc1ncccc1-c1cc(-c2ccncc2)c2cncn2c1	28µM*	i	2%[70.6 µM]	?
COc1ccc(NC(=O)Cn2c(N3CCCCC3)nc(C)c(C)c2=O)cc1Cl	?	i	-11%	25µM*
COc1ccc(CN[C@H]2[C@H](O)[C@H](O)C[C@@H]2c2ccc(C(F)(F)F)cc2)cc1	28µM*	i	-15%[70.6 µM]	45µM*
Cc1noc(C)c1C(=O)N1CCC2(CC1)CN(C(=O)c1ccc(Cl)cc1)CCO2	6.3µM*	.	.	0%
Fc1ccc(-c2ccc3ncc(Nc4ncccn4)n3n2)cc1	?	i	9%[70.6 µM]	-19%[172 µM]
Cc1ncccc1-c1nc2cc(C(=O)NC3CC3)ccc2o1	89µM*	.	.	?
CC1(c2ccccc2)N(Cc2ncccn2)C(=O)OC12CCN(Cc1cccc(OC(F)(F)F)c1)CC2 (centres undefined)	40µM*	i	-8%	50µM*

Source: PubChem BioAssay
